Measured values: PubChem BioAssay AID1159580 (chemical genetic matrix, 2015)
The campaign covered roughly 5,500 compounds. About 2,000 (36%) were called active. About 18% were inconclusive and are not listed. Cut-off read from the data, not from the text of the source: active = normalized growth mostly below about 0.91 (no sharp cut-off); inconclusive = no clear call, values can overlap the other calls; inactive = mostly above about 0.92. The list shows a part of the results.

Assay: chemical genetic growth profiling, strain panel (AID 1159580);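 note: tested at 20 µM; growth read once vehicle control cultures reached saturation at 30 °C; 1 = growth at the plate median or of vehicle wells; lower values mean less growth of the strain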
Conditions: S. cerevisiae deletion strains, growth OD

Measured: normalized growth

CCOC(=O)c1ncn2c1CN(C)C(=O)c1cc(F)ccc1-2
inactive: locus YAL013W, strain DEP1, hits give low values 0.994 | locus YAL021C, strain ccr4, hits give low values 1.01 | locus YAL026C, strain drs2, hits give low values 1.02 | locus YAL030W, strain snc1, hits give low values 1.02 | locus YAL040C, strain CLN3, hits give low values 1 | locus YBL061C, strain skt5, hits give low values 1.01 | locus YBR009C, strain hhf1, hits give low values 1.03 | locus YBR023C, strain chs3, hits give low values 1.02 | locus YBR171W, strain sec66, hits give low values 1.02 | locus YBR231C, strain swc5, hits give low values 1.02 | locus YBR279W, strain paf1, hits give low values 1.01 | locus YCL011C, strain gbp2, hits give low values 1.01 | locus YCL016C, strain dcc1, hits give low values 1.02 | locus YCL061C, strain MRC1 (second series), hits give low values 1 | locus YCL061C, strain MRC1, hits give low values 1.02 | locus YCL069W, strain vba3, hits give low values 1.01 | locus YCR088W, strain abp1, hits give low values 1.02 | locus YDL005C, strain med2, hits give low values 1.02 | locus YDL040C, strain nat1, hits give low values 1.02 | locus YDR001C, strain nth1, hits give low values 1.02 | locus YDR069C, strain doa4, hits give low values 1.03 | locus YDR137W, strain rgp1, hits give low values 1 | locus YDR150W, strain NUM1, hits give low values 1.01 | locus YDR159W, strain sac3, hits give low values 1.03 | locus YDR195W, strain ref2 1.02 | locus YDR297W, strain sur2, hits give low values 1.01 | locus YDR334W, strain swr1, hits give low values 1.02 | locus YDR335W, strain msn5, hits give low values 1.02 | locus YDR363W, strain ESC2, hits give low values 0.997 | locus YDR392W, strain spt3, hits give low values 0.994 | locus YEL003W, strain gim4, hits give low values 1.02 | locus YEL037C, strain rad23, hits give low values 1.01 | locus YEL061C, strain CIN8 (second series), hits give low values 1.02 | locus YER002W, strain NOP16, hits give low values 0.993 | locus YER015W, strain faa2, hits give low values 1.01 | locus YER016W, strain bim1, hits give low values 1.01 | locus YER111C, strain swi4, hits give low values 1.01 | locus YER155C, strain BEM2 (second series), hits give low values 1.01 | locus YFR010W, strain ubp6, hits give low values 1.02 | locus YGL167C, strain pmr1, hits give low values 1.03 | locus YGL173C, strain kem1, hits give low values 1.02 | locus YGL227W, strain vid30, hits give low values 1.02 | locus YGL240W, strain doc1, hits give low values 1.04 | locus YGL253W, strain hxk2, hits give low values 1.02 | locus YGR078C, strain PAC10, hits give low values 1.01 | locus YHR013C, strain ard1, hits give low values 1.03 | locus YHR027C, strain rpn1, hits give low values 1.01 | locus YHR030C, strain SLT2, hits give low values 0.986 | locus YHR079C, strain IRE1, hits give low values 0.997 | locus YHR142W, strain chs7, hits give low values 0.972 | locus YJL092W, strain hpr5, hits give low values 1.02 | locus YJL095W, strain BCK1 (second series), hits give low values 1.02 | locus YJL095W, strain BCK1, hits give low values 0.997 | locus YJL115W, strain asf1, hits give low values 1.02 | locus YJL129C, strain trk1, hits give low values 1.01 | locus YJL154C, strain vps35, hits give low values 1.02 | locus YJL164C, strain tpk1, hits give low values 1.02 | locus YJL166W, strain qcr8, hits give low values 1.03 | locus YJL187C, strain SWE1, hits give low values 1.02 | locus YJR066W, strain TOR1, hits give low values 0.93 | locus YJR075W, strain HOC1, hits give low values 1 | locus YKL160W, strain elf1, hits give low values 1.01 | locus YKR026C, strain gcn3, hits give low values 1.01 | locus YKR091W, strain srl3, hits give low values 1.01 | locus YLL001W, strain dnm1, hits give low values 1.01 | locus YLL026W, hits give low values 1.02 | locus YLL041C, strain sdh2, hits give low values 1.02 | locus YLR027C, strain aat2, hits give low values 1.02 | locus YLR113W, strain HOG1, hits give low values 1.01 | locus YLR221C, strain rsa3, hits give low values 1.02 | locus YLR258W, strain gsy2, hits give low values 1.02 | locus YLR262C, strain YPT6 (second series), hits give low values 1.02 | locus YLR320W, strain mms22, hits give low values 1.03 | locus YLR342W, strain FKS1, hits give low values 1.02 | locus YLR357W, strain rsc2, hits give low values 1.03 | locus YLR370C, strain arc18, hits give low values 1.02 | locus YLR384C, strain iki3, hits give low values 1.02 | locus YML120C, strain ndi1, hits give low values 1 | locus YMR058W, strain fet3, hits give low values 1.02 | locus YMR125W, strain sto1, hits give low values 1.03 | locus YMR129W, hits give low values 1.01 | locus YMR205C, strain PFK2, hits give low values 1.03 | locus YMR231W, strain pep5, hits give low values 1.01 | locus YMR307W, strain GAS1, hits give low values 0.985 | locus YNL071W, strain lat1, hits give low values 1.01 | locus YNL175C, strain NOP13, hits give low values 0.999 | locus YNL183C, strain NPR1, hits give low values 0.938 | locus YNL197C, strain WHI3, hits give low values 0.999 | locus YNL209W, strain ssb2, hits give low values 1.02 | locus YNL224C, strain SQS1, hits give low values 1 | locus YNL248C, strain rpa49, hits give low values 0.992 | locus YNL322C, strain KRE1 (second series), hits give low values 1.01 | locus YNR049C, strain mso1, hits give low values 1.02 | locus YOR001W, strain rrp6, hits give low values 1.01 | locus YOR070C, strain gyp1, hits give low values 1.02 | locus YOR080W, strain dia2, hits give low values 1.02 | locus YOR083W, strain WHI5 (second series), hits give low values 1.03 | locus YOR083W, strain WHI5, hits give low values 0.997 | locus YOR106W, strain vam3, hits give low values 1.01 | locus YOR231W, strain MKK1, hits give low values 0.983 | locus YOR265W, strain rbl2, hits give low values 1.02 | locus YOR270C, strain vph1, hits give low values 1.02 | locus YOR290C, strain snf2, hits give low values 1.01 | locus YPL051W, strain arl3, hits give low values 1.01 | locus YPL055C, strain LGE1, hits give low values 1.01 | locus YPL078C, strain atp4, hits give low values 1 | locus YPL106C, strain sse1, hits give low values 1.04 | locus YPL240C, strain hsp82, hits give low values 1 | locus YPL256C, strain CLN2, hits give low values 0.973
